Several values for one entry are separate records, joined by “and”; a condition that tells them apart may be missing. Identical values can stand only once. Results filed as inconclusive are left out. Activity calls are given as the source filed them. The call rests on the fitted dose curve; in most records, active means well fitted curve in the direction sought with a large enough effect; inconclusive means small, poorly fitted or top-dose-only effect, or another doubt; inactive means no such curve, though single readings can be large; an effect the other way counts as inactive or inconclusive. Non-standard residues stand in square brackets, D forms with d. Residues, ends and D or L forms follow the SMILES beside them. *: point of attachment. Sta = CC(C)C[C@H](N)[C@@H](O)CC(=O)O; Isovaleryl = CC(C)CC(=O)*
What was measured:
[1] = qHTS of pediatric cancer cell lines to identify multiple opportunities for drug repurposing: Confirmatory screen for MG 63 (6-TG R) cells (AID 1347119); conditions: MG-63 (6-TG resistant) osteosarcoma viability; series mostly up to 45.9 µM; further: nearly all actives have a fitted effect of over 55% in size; further: potency means the concentration at half of the fitted maximal effect
Outline: (§1)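 Cells (500-1,000/well) in growth media were settled 5 h at 37 degrees C, then given compounds for 48 h. Viability was read as CellTiter-Glo luminescence. Primary runs used MIPE at 11 points (0.78 nM-46 µM) and NPC at 8 points (0.59 nM-46 µM); follow-ups used 11 points.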

[2] = qHTS of pediatric cancer cell lines to identify multiple opportunities for drug repurposing: Confirmatory screen for control Hh wild type fibroblast cells (AID 1347121); conditions: viability qHTS; series mostly up to 45.9 µM; further: nearly all actives have a fitted effect of over 70% in size; further: potency means the concentration at half of the fitted maximal effect
Outline: as §1

[3] = qHTS of pediatric cancer cell lines to identify multiple opportunities for drug repurposing: Confirmatory screen for U-2 OS cells (AID 1347122); conditions: U-2 OS osteosarcoma cell viability; series mostly up to 45.9 µM; further: nearly all actives have a fitted effect of over 65% in size; further: potency means the concentration at half of the fitted maximal effect
Outline: as §1

[4] = qHTS of pediatric cancer cell lines to identify multiple opportunities for drug repurposing: Confirmatory screen for Rh41 cells (AID 1347123); conditions: Rh41 rhabdomyosarcoma cells, viability/cytotoxicity qHTS; series mostly up to 45.9 µM;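 further: 48 h compound exposure; nearly all actives have a fitted effect of over 60% in size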; further: potency means the concentration at half of the fitted maximal effect
Outline: as §1

[5] = qHTS of pediatric cancer cell lines to identify multiple opportunities for drug repurposing: Confirmatory screen for RD cells (AID 1347124); conditions: RD rhabdomyosarcoma cell viability; series mostly up to 45.9 µM;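 further: cells exposed to compound for 48 h before viability readout; nearly all actives have a fitted effect of over 65% in size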; further: potency means the concentration at half of the fitted maximal effect
Outline: as §1

[6] = qHTS of pediatric cancer cell lines to identify multiple opportunities for drug repurposing: Confirmatory screen for Rh18 cells (AID 1347125); conditions: Rh18 rhabdomyosarcoma cells, viability; series mostly up to 45.9 µM; further: nearly all actives have a fitted effect of over 55% in size; further: potency means the concentration at half of the fitted maximal effect
Outline: as §1

[7] = qHTS of pediatric cancer cell lines to identify multiple opportunities for drug repurposing: Confirmatory screen for Rh30 cells (AID 1347126); conditions: Rh30 rhabdomyosarcoma cell viability; series mostly up to 45.9 µM; further: nearly all actives have a fitted effect of over 55% in size; further: potency means the concentration at half of the fitted maximal effect
Outline: as §1

[8] = qHTS of pediatric cancer cell lines to identify multiple opportunities for drug repurposing: Confirmatory screen for Saos-2 cells (AID 1347127); conditions: Saos-2 osteosarcoma cell viability; series mostly up to 45.9 µM; further: nearly all actives have a fitted effect of over 60% in size; further: potency means the concentration at half of the fitted maximal effect
Outline: as §1

[9] = qHTS of pediatric cancer cell lines to identify multiple opportunities for drug repurposing: Confirmatory screen for SK-N-SH cells (AID 1347129); conditions: SK-N-SH neuroblastoma cell viability; series mostly up to 46.1 µM;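 further: cells exposed to compound for 48 h before viability read; nearly all actives have a fitted effect of over 60% in size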; further: potency means the concentration at half of the fitted maximal effect
Outline: as §1

[10] = tested on: Zika virus NS2B-NS3 protease; experiment: Primary screen GU AMC qHTS for Zika virus inhibitors (AID 1347154); conditions: Zika NS2B-NS3 unlinked protease, AMC fluorogenic substrate; series mostly up to 54.1 µM;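 further: 0% = no-inhibitor control and -100% = no-enzyme control; nearly all actives have a fitted effect of over 70% in size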
Outline: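 Unlinked Zika NS2B hydrophilic domain/NS3 protease domain noncovalent complex (25 nM final) in 10 mM Tris-HCl pH 8.0, 0.01% Tween 20, with AMC peptide substrate. Fluorescence (ex 340, em 450 nm) change over 15 min, room temperature; percent inhibition fitted to 4-parameter Hill equation.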

[11] = tested on: Zika virus NS2B-NS3 protease (unlinked complex); experiment: Primary screen GU Rhodamine qHTS for Zika virus inhibitors: Unlinked NS2B-NS3 protease assay (AID 1347159); conditions: Recombinant ZIKV NS2B-NS3 protease, Rhodamine110 substrate fluorescence; series mostly up to 107 µM; further: on the % scale 0 is the no-effect control and ±100 the full control effect; nearly all actives have a fitted effect of over 60% in size
Outline: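 Unlinked NS2B/NS3, 25 nM; Rhod110 peptide, 1.5 microM; compounds, up to 114 microM. Reaction run 15 min at RT in 10 mM Tris-HCl pH 8.0, 0.01% Tween 20; kinetic fluorescence change fitted with a 4-parameter Hill model.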

[12] = qHTS of pediatric cancer cell lines to identify multiple opportunities for drug repurposing: Confirmatory screen for TC32 cells (AID 1347118); conditions: TC32 Ewing sarcoma cells viability qHTS; series mostly up to 45.9 µM;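 further: cells exposed to compound for 48 h before the read; nearly all actives have a fitted effect of over 65% in size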; further: potency means the concentration at half of the fitted maximal effect
Outline: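 Measured quantity: luminescence from CellTiter-Glo, reflecting metabolically active TC32 cells following 48 h of compound. Curves came straight from multi-point titrations, with 8 or 11 points in primary and 11 in confirmatory screening.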

[13] = qHTS of pediatric cancer cell lines to identify multiple opportunities for drug repurposing: Confirmatory screen for OHS-50 cells (AID 1347128); conditions: OHS-50 osteosarcoma cells viability; series mostly up to 45.9 µM;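 further: compound exposure lasted 48 h at 37 degrees C; nearly all actives have a fitted effect of over 55% in size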; further: potency means the concentration at half of the fitted maximal effect
Outline: as §1

[14] = target: N-terminal Xaa-Pro-Lys N-methyltransferase 1 (Homo sapiens) (UniProt Q9BV86); experiment: qHTS Assay for Inhibitors of N-terminal methyltransferase 1 (NTMT1): LOPAC validation of the NTMT1 SAHH-coupled ThioGlo3 Assay (AID 1347143); conditions: recombinant NTMT1, SAHH-coupled ThioGlo3 fluorescence; series mostly up to 114 µM;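 further: SAH from peptide methylation measured as thiol fluorescence via SAHH coupling and ThioGlo3; nearly all actives have a fitted effect of over 70% in size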; further: potency means the concentration at half of the fitted maximal effect; on activity change, negative = inhibition: on the % scale 0 is the no-effect control and ±100 the full control effect
Outline: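 In this qHTS pilot against the LOPAC set, 125nM NTMT1 met compounds tested at multiple concentrations, and fluorescence was normalized to background.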

[15] = tested on: Zika virus NS2B-NS3 protease (unlinked); experiment: Optimization of GU AMC qHTS for Zika virus inhibitors: Unlinked NS2B-NS3 protease assay (AID 1347151); conditions: recombinant ZIKV NS2B-NS3 protease, fluorogenic AMC substrate; series mostly up to 52.5 µM; further: nearly all actives have a fitted effect of over 80% in size; further: potency means the concentration at half of the fitted maximal effect;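 on activity change, negative = inhibition: 0% = no-inhibitor control and -100% = no-enzyme control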
Outline: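 In this qHTS, compounds acted on 25 nM unlinked Zika NS2B–NS3 in pH 8.0 Tris/Tween buffer. Cleavage of an AMC peptide ran 15 min at room temperature, to about 20% conversion.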

Furin (Homo sapiens) = Furin (Homo sapiens) (UniProt P09958); experiment: Furin counterscreen qHTS for Zika virus inhibitors (AID 1347149); conditions: furin enzymatic counterscreen, fluorogenic substrate; series mostly up to 57.5 µM;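 further: purified recombinant full-length human furin enzyme at 5 nM; fluorescence gain from furin cutting a BOC-RVRR-AMC peptide substrate over 15 min; top concentration of the series differs between compounds; plate controls were no-inhibitor control for no effect and no-enzyme control for full effect; nearly all actives have a fitted effect of over 70% in size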
Outline: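 Counterscreen measures cleavage of 2 microM BOC-RVRR-AMC, below its ~15 microM Km, by 5 nM full-length human furin at pH 7.0 after a 15-min compound preincubation. Inhibition derives from the 15-min fluorescence increase at 37C.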

[16] = tested on: Zika virus NS2B-NS3 protease (unlinked complex); experiment: Confirmatory screen GU AMC qHTS for Zika virus inhibitors (AID 1347153); conditions: Recombinant NS2B-NS3 protease, AMC substrate fluorescence; series mostly up to 57.1 µM
Outline: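 Unlinked enzyme 25 nM, Tris pH 8.0/0.01% Tween 20; cpd 15 min RT, dark; + AMC substrate 10 µM (Km 18.3 µM); 340/450 nm read at t0 and 15 min; % inhibition → 4-param fit.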

[17] = tested on: Zika virus NS2B-NS3 protease (linked construct); experiment: Confirmatory screen NINDS AMC qHTS for Zika virus inhibitors (AID 1347152); conditions: Purified linked NS2B-NS3, AMC substrate fluorescence; series mostly up to 56.6 µM
Outline: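 Concentration-response confirmation used the NINDS linked protease (NS2B hydrophilic domain joined to NS3 protease domain), 1 nM, with a 15-min compound preincubation. Substrate, Nle-KRR-AMC at 10 microM, was read by UV fluorescence before and after 15 min.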

Sequence of Furin (Homo sapiens) (P09958 whole entry, looked up): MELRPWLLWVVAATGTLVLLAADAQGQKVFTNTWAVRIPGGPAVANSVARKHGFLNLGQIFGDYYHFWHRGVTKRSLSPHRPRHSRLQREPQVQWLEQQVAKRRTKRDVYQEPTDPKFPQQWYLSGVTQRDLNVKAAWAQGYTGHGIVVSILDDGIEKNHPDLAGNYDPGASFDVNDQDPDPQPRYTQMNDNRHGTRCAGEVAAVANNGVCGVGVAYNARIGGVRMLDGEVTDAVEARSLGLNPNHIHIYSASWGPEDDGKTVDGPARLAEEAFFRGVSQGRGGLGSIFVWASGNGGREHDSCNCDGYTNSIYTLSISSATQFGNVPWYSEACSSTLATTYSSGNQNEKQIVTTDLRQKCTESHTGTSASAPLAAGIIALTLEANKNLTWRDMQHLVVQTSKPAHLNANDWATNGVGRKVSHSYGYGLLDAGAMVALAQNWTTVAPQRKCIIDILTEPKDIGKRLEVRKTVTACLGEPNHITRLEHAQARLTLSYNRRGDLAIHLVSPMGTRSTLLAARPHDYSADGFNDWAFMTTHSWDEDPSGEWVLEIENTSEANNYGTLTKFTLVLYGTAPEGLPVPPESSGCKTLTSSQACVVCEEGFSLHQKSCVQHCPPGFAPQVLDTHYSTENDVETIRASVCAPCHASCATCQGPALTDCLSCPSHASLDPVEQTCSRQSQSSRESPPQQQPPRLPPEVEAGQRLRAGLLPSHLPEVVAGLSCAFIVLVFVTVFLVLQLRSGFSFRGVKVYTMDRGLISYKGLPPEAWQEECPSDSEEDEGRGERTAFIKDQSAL
Sequence of N-terminal Xaa-Pro-Lys N-methyltransferase 1 (Homo sapiens) (Q9BV86 whole entry, looked up): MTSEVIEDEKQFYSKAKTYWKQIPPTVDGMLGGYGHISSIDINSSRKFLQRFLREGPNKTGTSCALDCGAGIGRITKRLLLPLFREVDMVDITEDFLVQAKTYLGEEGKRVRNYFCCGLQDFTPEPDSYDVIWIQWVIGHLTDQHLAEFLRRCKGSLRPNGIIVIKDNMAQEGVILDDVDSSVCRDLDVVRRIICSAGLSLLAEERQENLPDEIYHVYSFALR

Cc1ccc(NC(=O)c2ccc(CN3CCN(C)CC3)cc2)cc1Nc1nccc(-c2cccnc2)n1
inactive: Potency [1] | Potency [2] | Potency [3] | Potency [4] | Potency [5] | Potency [6] | Potency [7] | Potency [8] | Potency [9] | Potency [10] | Potency [11]

CC(C)CC(=O)N[C@H](C(=O)N[C@H](C(=O)N[C@@H](CC(C)C)[C@@H](O)CC(=O)N[C@@H](C)C(=O)N[C@@H](CC(C)C)[C@@H](O)CC(=O)O)C(C)C)C(C)C (Isovaleryl-VV[Sta]A[Sta]-OH)
inactive: Potency [9] | Potency [10]
active: Potency [12] 5.85 µM

Cc1ccc(Nc2nccc(N(C)c3ccc4c(C)n(C)nc4c3)n2)cc1S(N)(=O)=O
active: Potency [3] 18.5 µM | Potency [4] 10.4 µM | Potency [9] 18.7 µM
inactive: Potency [1] | Potency [5] | Potency [10] | Potency [11]

C[C@]12CCC(=O)C=C1CC[C@@H]1[C@H]2[C@@H](O)C[C@@]2(C)[C@H]1CC[C@]2(O)C(=O)CO
inactive: Potency [1] | Potency [2] | Potency [3] | Potency [4] | Potency [5] | Potency [6] | Potency [8] | Potency [13] | Potency [9] | Potency [10]

CCN(CC)C(=S)SSC(=S)N(CC)CC
active: Potency [12] 0.293 µM | Potency [3] 11.7 µM | Potency [4] 0.261 µM | Potency [5] 4.65 µM | Potency [8] 16.5 µM | Potency [14] 4.47 µM
inactive: Potency [1] | Potency [2] | Potency [7] | Potency [9] | Potency [15] | Potency [10]

COc1cc(C(C)=O)ccc1OCCCN1CCC(c2noc3cc(F)ccc23)CC1
inactive: Potency [1] | Potency [2] | Potency [5] | Potency [6] | Potency [8] | Potency [9] | Potency [10]
active: Potency [12] 20.8 µM | Potency [4] 18.5 µM

CN(C)C(=O)[C@H](O)[C@H](Cc1ccccc1)NC(=O)c1cc2cc(Cl)ccc2[nH]1
inactive: Potency [14] | Potency (Furin (Homo sapiens)) | Potency [16] | Potency [11]
active: Potency [15] 26.7 µM

CN(C)c1ccc(O)c2c1C[C@H]1C[C@H]3[C@H](N(C)C)C(=O)C(C(N)=O)=C(O)[C@@]3(O)C(=O)C1=C2O
active: Potency [12] 5.85 µM | Potency [9] 11.8 µM
inactive: Potency [2] | Potency [3] | Potency [4] | Potency [5] | Potency [6] | Potency [8] | Potency [13] | Potency (Furin (Homo sapiens)) | Potency [17] | Potency [16]

O=C(CCc1ccc(O)cc1)c1c(O)cc(O)cc1O
inactive: Potency [12] | Potency [1] | Potency [2] | Potency [3] | Potency [4] | Potency [5] | Potency [6] | Potency [7] | Potency [8] | Potency [13] | Potency [9] | Potency [15]

CC(S)C(=O)NCC(=O)O (stereo not drawn)
inactive: Potency [12] | Potency [1] | Potency [2] | Potency [6] | Potency [8] | Potency [13] | Potency [9] | Potency [10]
active: Potency [7] 10.4 µM

Nc1nc(Cl)nc2c1ncn2[C@H]1C[C@H](O)[C@@H](CO)O1
inactive: Potency [2] | Potency [3] | Potency [4] | Potency [6] | Potency [7] | Potency [8] | Potency [10]
active: Potency [12] 0.737 µM | Potency [1] 16.5 µM

CCN(CCO)CCCC(C)Nc1ccnc2cc(Cl)ccc12 (stereo not drawn)
inactive: Potency [12] | Potency [1] | Potency [2] | Potency [3] | Potency [4] | Potency [5] | Potency [6] | Potency [7] | Potency [8] | Potency [13] | Potency [9] | Potency [10] | activity change, negative = inhibition [11] 15.4% [at 11.5 µM]

CN(C)c1ccc2nc3ccc(=[N+](C)C)cc-3sc2c1
inactive: Potency [10]
active: Potency [12] 2.61 µM | Potency [1] 0.928 µM | Potency [2] 18.5 µM | Potency [3] 2.93 µM | Potency [4] 2.61 µM | Potency [5] 14.7 µM | Potency [6] 6.57 µM | Potency [7] 1.17 µM | Potency [8] 1.17 µM | Potency [13] 8.27 µM | Potency [9] 4.18 µM

CC[C@]1(O)C[C@H]2CN(CCc3c([nH]c4ccccc34)[C@@](C(=O)OC)(c3cc4c(cc3OC)N(C=O)[C@H]3[C@@](O)(C(=O)OC)[C@H](OC(C)=O)[C@]5(CC)C=CCN6CC[C@]43[C@@H]65)C2)C1
active: Potency [12] 26.1 nM and 117 nM | Potency [1] 46.5 nM and 329 nM | Potency [3] 414 nM and 585 nM | Potency [4] 23.3 nM and 18.5 nM | Potency [5] 52.2 nM and 147 nM | Potency [8] 8.3 nM and 165 nM
inactive: Potency [2] | Potency [6] | Potency [10]

Nc1ncn([C@H]2C[C@H](O)[C@@H](CO)O2)c(=O)n1
inactive: Potency [1] | Potency [2] | Potency [3] | Potency [4] | Potency [5] | Potency [6] | Potency [7] | Potency [8] | Potency [13] | Potency [9] | Potency [10]

Clc1ccc(C(Cn2ccnc2)OCc2ccc(Sc3ccccc3)cc2)c(Cl)c1 (stereo not drawn)
active: Potency [12] 10.4 µM | Potency [3] 18.5 µM
inactive: Potency [6] | Potency [10]
